Assay outcomes from PubChem.
Hits are enriched below; roughly 4.5% of the tested compounds scored in any of these assays.
CSC inhib = cancer stem cell inhibition. hit rate 1.1% among 300,000. cancer stem cell-like cells viability, luminescence. AID 2717. inhibition, % at 7.5 µM; in the data active = inhibition above about 75%; inconclusive = no clear call, values can overlap the other calls; tested in HMLE shEcad cells
Mdm2 MdmX PPI = human Mdm2/MdmX binding inhibition. SaOS-2 split-luciferase Mdm2/MdmX complementation, luminescence. inhibition, % at 8 µM. hit rate 3% among 330,000. AID 485346;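 active = inhibition of at least 50% at 8 µM in the primary screen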
Target sequence (O15151 whole entry, looked up): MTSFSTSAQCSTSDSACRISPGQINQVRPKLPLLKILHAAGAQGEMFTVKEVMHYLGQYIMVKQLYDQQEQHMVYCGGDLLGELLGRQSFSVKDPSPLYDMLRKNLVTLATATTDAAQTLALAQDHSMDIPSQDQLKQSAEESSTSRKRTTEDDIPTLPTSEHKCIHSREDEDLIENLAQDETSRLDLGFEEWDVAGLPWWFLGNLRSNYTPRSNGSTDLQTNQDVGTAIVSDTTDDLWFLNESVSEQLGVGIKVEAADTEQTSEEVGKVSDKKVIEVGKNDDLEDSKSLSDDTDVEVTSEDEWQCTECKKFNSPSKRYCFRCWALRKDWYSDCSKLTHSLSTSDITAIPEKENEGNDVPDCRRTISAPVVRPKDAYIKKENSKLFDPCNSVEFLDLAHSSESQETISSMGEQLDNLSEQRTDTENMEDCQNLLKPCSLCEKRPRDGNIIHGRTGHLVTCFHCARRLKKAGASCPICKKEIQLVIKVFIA
Target sequence (Q00987 whole entry, looked up): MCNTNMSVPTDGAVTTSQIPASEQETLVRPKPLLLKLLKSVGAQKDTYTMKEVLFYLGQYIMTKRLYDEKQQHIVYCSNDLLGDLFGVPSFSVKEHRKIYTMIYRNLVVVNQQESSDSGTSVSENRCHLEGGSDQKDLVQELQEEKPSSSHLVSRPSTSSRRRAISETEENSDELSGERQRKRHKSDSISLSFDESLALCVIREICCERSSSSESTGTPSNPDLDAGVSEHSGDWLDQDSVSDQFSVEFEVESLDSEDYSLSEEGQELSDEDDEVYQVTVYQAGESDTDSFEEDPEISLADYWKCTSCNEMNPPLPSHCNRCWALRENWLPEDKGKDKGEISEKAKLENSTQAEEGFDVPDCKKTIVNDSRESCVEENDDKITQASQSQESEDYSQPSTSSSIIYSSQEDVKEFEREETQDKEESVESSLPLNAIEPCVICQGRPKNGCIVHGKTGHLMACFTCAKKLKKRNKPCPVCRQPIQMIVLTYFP
Jurkat NFkB inh = inhibitors of the PMA/ionomycin-induced NF-kB reporter in Jurkat cells; inhibition, % at 4 µM; AID 435003; hit rate 0.53% among 330,000; PMA/ionomycin-induced NF-kB luciferase reporter, luminescence; in the data active = inhibition above about 50%
aSyn 5UTR inh = MLPCN primary screen, SNCA 5' untranslated region. alpha-synuclein 5'UTR reporter, inhibitor activity. hit rate 0.82% among 300,000. inhibition, % (tested at 7.5 µM). AID 1813; in the data active = inhibition above about 60%; inconclusive = no clear call, values can overlap the other calls;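 also: H4 neuroglioblastoma cells stably carrying SNCA 5'UTR luciferase fusion; 0% = DMSO wells and 100% = positive control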
697 NFkB inh = lowers PMA/ionomycin-induced NF-kB signal in 697 B cells | inhibition, % at 4 µM | hit rate 0.33% among 330,000 | 697 B-cell NF-kB luciferase reporter, 16 h; in the data active = inhibition above about 35%
Gli-Sufu block = antagonists of Gli-Sufu signaling; Sufu-KO-LIGHT fibroblasts, Gli luciferase reporter luminescence; inhibition, % at 5 µM; hit rate 0.74% among 340,000;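 active = inhibition above about 55%, limit read from the data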;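 also: 0% = DMSO-treated cells and 100% = wells with medium but no cells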
Mdm2-MdmX conf = confirmation of human Mdm2/MdmX interaction inhibitors | shares compounds with Mdm2 MdmX PPI | Mdm2-MdmX binding, luminescent assay | inhibition, % at 8 µM | hit rate 55% among 10,000; in the data active = inhibition above about 40%
Full FLuc ctr = full-length luciferase inhibition in Mdm2/MdmX counter-screen; shares compounds with Mdm2 MdmX PPI; SaOS-2 full-length luciferase counterscreen, luminescence; inhibition, % at 8 µM; hit rate 77% among 6,200; AID 504607;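 active = mean inhibition at 8 µM reaching about 37%, which flags the compound as non-specific, limit read from the data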;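 also: p53-null SaOS-2 cells with luciferase driven by a doxycycline-inducible promoter; compound on cells about two nights before reading with doxycycline added after day one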
Active calls of the source: *; ? = inconclusive; nt = not tested or not shown.

SMILES | CSC inhib | Mdm2 MdmX PPI | Jurkat NFkB inh | aSyn 5UTR inh | 697 NFkB inh | Gli-Sufu block | Mdm2-MdmX conf | Full FLuc ctr
Cc1cccn2c(=O)c3cc(C(=O)NC4CCCC4)c(=N)n(CC4CCCO4)c3nc12 (stereo not drawn) | -8.5 | 23.2 | 9.3 | -34.7 | 16.3 | -17.3 | nt | nt
CCCN(CCC)CCNC(=O)c1cc2c(=O)n(CC)c3ccccc3c2s1 | -0.2 | 70.5* | -37.7 | -173.7 | 4.4 | 24.1 | 45.6* | 68.9*
CCOC(=O)C(CC)(CC)C(=O)/C=C/c1cccc(Br)c1 | -6.7 | 96.8* | -7.7 | -74.0 | -20.1 | 16.4 | 65.5* | 29.2
COC(=O)C1=C(C)N(CCc2ccccc2)C(=O)C1(NS(=O)(=O)c1ccc(NC(C)=O)cc1)C(F)(F)F (stereo not drawn) | 17.3 | 65.1* | 0.5 | 11.4 | 7.9 | 2.4 | 32.3 | 59.3*
CCC1CN(C(=O)N2CCC(C(=O)NCc3ccc(OC)cc3OC)CC2)c2ccccc2O1 (stereo not drawn) | -7.2 | 21.3 | -1.5 | 17.3 | -3.6 | -10.2 | nt | nt
CS(=O)(=O)Nc1ccc(C(=O)Nc2ccc(S(=O)(=O)N3CCCC3)cc2)cc1 | 4.2 | 8.8 | -8.8 | -4.5 | 18.4 | -5.3 | nt | nt
CCc1ccc(-c2cn(-c3nc(C)cc(C)n3)c(=N)o2)cc1 | 43.3 | 53.4* | 8.6 | -5.6 | -5.7 | 0.2 | 52.2* | 67.9*
CCCCNC(=S)NCC(c1ccccc1)c1c[nH]c2ccccc12 (stereo not drawn) | 6.9 | 25.4 | 1.6 | -1.1 | -14.3 | 5.5 | nt | nt
O=C(c1ccc(Cn2ccc([N+](=O)[O-])n2)cc1)N1CCN(Cc2ccccc2)CC1 | -15.8 | -2.4 | 1.9 | 6.5 | -6.4 | 2.4 | nt | nt
COc1ccc(N2CCN(S(=O)(=O)c3c(C(=O)N4CCOCC4)c(C)n(C)c3C)CC2)cc1 | 0.1 | 2.3 | -6.2 | -4.8 | 4.3 | -28.9 | nt | nt
Cc1ccc(OCC(=O)OCC(=O)c2ccccc2)cc1C | 6.3 | 27.9 | -2.6 | 1.5 | -0.7 | -9.6 | nt | nt
COc1ccc(/C=C/c2cccc[n+]2C)c(O)c1 | -5.0 | -5.5 | -27.6 | -6.5 | -37.5 | 33.7 | nt | nt
COCCNC(=O)CN(C(=O)CCC(=O)Nc1nccs1)c1ccccc1OC | -7.8 | 7.7 | 10.1 | -2.1 | 9.5 | 1.8 | nt | nt
O=C(Nc1ccncc1)Nc1cccc(Cl)c1 | -9.4 | 15.7 | -17.2 | -51.7 | -18.3 | -5.9 | nt | nt
O=C(CCN1C(=O)C2CC=CCC2C1=O)Nc1cc(C(F)(F)F)ccc1N1CCCC1 (stereo not drawn) | -0.8 | 14.6 | -2.2 | 7.1 | -5.6 | -1.6 | nt | nt
O=S(=O)(c1ccc(NC(=S)N/N=C/c2ccc(Oc3ccccc3)cc2)cc1)N1CCOCC1 | -2.4 | 63.9* | 6.0 | 37.4 | -0.7 | 35.3 | 38.0 | 85.0*
Cn1nc([N+](=O)[O-])c2c(-c3nc4ccccc4s3)c(N)n(C3CCCCC3)c2c1=O | 23.8 | 51.3* | -10.0 | 5.7 | -21.7 | 13.5 | 6.0 | nt
COc1ccc(CCn2c(=N)c(C(=O)NCC3CCCO3)cc3c(=O)n4cccc(C)c4nc32)cc1 (stereo not drawn) | 4.4 | 52.9* | -17.5 | -115.8 | -34.7 | 33.3 | 31.6 | nt
C[C@@]12C(=O)Nc3cc(Cl)ccc3C(=O)N1[C@H]1c3cc(Br)ccc3OC[C@@H]1[C@@H]2c1ccccc1 | -3.7 | 67.2* | 24.2 | nt | 7.0 | -21.3 | 72.0* | 30.8
COc1ccc(-c2cc(C(F)(F)F)c(C#N)c(SCC(=O)Nc3ccccc3C#N)n2)cc1 | -1.2 | 53.2* | -7.5 | 17.1 | 11.7 | 2.2 | 12.9 | nt
CN(C)CCCN(C(=O)c1cc(Cl)sc1Cl)c1nc2cc3c(cc2s1)OCO3 | -1.8 | 53.9* | -2.8 | 18.5 | -14.6 | 26.3 | 21.6 | nt
Cc1ccc(NC(=O)CSC2=C(C#N)C(c3ccco3)C3=C(CCCC3=O)N2)cc1 (stereo not drawn) | 24.1 | -7.5 | -33.2 | -17.8 | -15.6 | -1.5 | nt | nt
COc1ccc(OC)c(C2CC(c3ccccc3)=NN2C(=S)Nc2ccccc2)c1 (stereo not drawn) | 54.5 | 72.2* | 48.7 | 40.2 | -34.1 | -15.7 | 57.5* | 62.9*
CNC(=S)NCc1ccc2[nH]c3c(c2c1)CCCC3 | -5.3 | -6.8 | -4.2 | -19.8 | 8.4 | 6.2 | nt | nt
Cc1cc(NC(=O)CCS(=O)(=O)c2nc(-c3ccccc3)cc(C(F)(F)F)n2)no1 | 35.5 | 88.2* | 20.8 | nt | -81.6 | 9.8 | 77.5* | 43.5*
SMILES | CSC inhib | Mdm2 MdmX PPI | Jurkat NFkB inh | aSyn 5UTR inh | 697 NFkB inh | Gli-Sufu block | Mdm2-MdmX conf | Full FLuc ctr
C/C(=N\NC(=O)OC(C)(C)C)c1cccc([N+](=O)[O-])c1 | -4.3 | -18.8 | -18.8 | -41.4 | -4.6 | -19.7 | nt | nt
CCOC(=O)C1=C(C)NC(=NC)SC1c1ccccc1 (stereo not drawn) | 5.2 | 5.8 | -4.6 | 2.6 | -2.0 | -3.5 | nt | nt
COc1ccc(S(=O)(=O)N(C)C)cc1NCC(=O)Nc1cccc(C#N)c1 | 8.6 | 12.9 | -6.0 | -11.1 | 3.9 | 1.4 | nt | nt
COc1cc(-c2nnc3n2N=C(c2ccccc2)CS3)cc(OC)c1OC | 47.9 | 73.5* | 43.7 | 62.8* | -27.9 | 28.1 | 69.4* | 56.7*
Cc1cc2ncn(S(=O)(=O)c3ccc(S(=O)(=O)N4CCOCC4)cc3)c2cc1C | -3.6 | -9.3 | -11.1 | 13.4 | 7.2 | 5.8 | nt | nt
Cc1ccc(-c2sc(-c3ccccc3)nc2CC(=O)Nc2ccccc2F)cc1 | 6.0 | 52.3* | 11.9 | 34.7 | -5.6 | 4.5 | 8.8 | nt
CC(C)(C)c1ccc(CN2N=Nc3ccccc3S2(=O)=O)cc1 | -3.1 | 66.8* | 0.7 | -30.1 | -51.7 | -6.6 | 47.4* | 59.3*
COC(=O)C1=C(C)N(CCCC(=O)O)C(=O)NC1c1ccc(Br)cc1 (stereo not drawn) | 1.6 | 16.5 | 8.0 | 12.4 | 1.9 | 29.1 | nt | nt
COC(=O)[C@@]1(Cc2ccc(F)cc2)[C@H]2c3cc(C(=O)N4CCCC4)n(CCCNc4ncc(C(F)(F)F)cc4Cl)c3C[C@H]2CN1C(=O)c1ccccc1 | 25.7 | 62.0* | 29.6 | 18.5 | 9.7 | 3.7 | -1.1 | nt
O=C(Nc1nc(-c2ccccn2)cs1)c1ccco1 | 0.6 | 50.9* | 2.8 | 42.2 | -11.7 | -6.5 | 23.8 | nt
Clc1ccccc1-c1nnc2sc(CCc3ccccc3)nn12 | -2.6 | 15.3 | -7.1 | 29.1 | 4.3 | -2.1 | nt | nt
CCN1C(=O)c2cccc3c(NC(=O)c4ccc(S(=O)(=O)N(C)C)cc4)ccc1c23 | -4.0 | 58.5* | -12.6 | 21.3 | 13.1 | 19.1 | 32.5 | 63.5*
COc1ccc(C2=NN(C(=O)CSc3nnc(C)n3C)C(c3ccco3)C2)cc1 (stereo not drawn) | -9.3 | 0.1 | 5.7 | -14.3 | -2.4 | 4.0 | nt | nt
CC(=O)Nc1cccc(C(=O)/C=C/c2ccc(F)cc2)c1 | 46.3 | 73.0* | -6.9 | -103.1 | 14.6 | -20.4 | 24.6 | nt
COc1ccc(-c2nc(NC(=O)C3CC(=O)N(c4ccc5c(c4)OCCO5)C3)sc2C)cc1 (stereo not drawn) | 53.4 | 66.1* | 22.8 | -0.9 | -17.7 | 13.8 | 57.9* | 36.2*
COc1ccc(C2=Nn3c(nnc3-c3ccco3)SC2)cc1OC | 0.4 | 55.1* | -1.9 | 79.0* | 9.8 | 12.6 | 16.4 | nt
